The record followed here is PubChem BioAssay (EPA / NIEHS).

What is called AC50 is the concentration giving half of the maximal activity seen.

“And” between values parts separate entries of the source, which are not always exact repeats. Equal entries are not always repeated. Records with an inconclusive call do not appear. A structure can be active in one record and inactive in another. The source made the active and inactive calls. Rule for the calls: active = hit-call score of the fitted dose curve at least 0.9, where 1 is the maximum; inconclusive = response in the unintended direction; inactive = score below 0.9.

Assay [1] addresses human Phosphodiesterase 4A1 (PDE4A1), PDE4A (gene 5141) (UniProt P27815). Description: NVS_ENZ_hPDE4A1: NovaScreen (NVS) Enzymatic Assay for human Phosphodiesterase 4A1 (PDE4A1) (AID 2283191). The gist of the method: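 Fluorescent substrate turnover by recombinant PDE4A1 read after 1 h by mobility-shift separation. Primary duplicate screen at 25 uM; hits retested in concentration series with a 50 uM maximum, relative to DMSO.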

The target in assay [2] is human Phosphoinositide 3-kinase alpha (PI3Ka), PIK3CA (gene 5290) (UniProt P42336). Put plainly: NVS_ENZ_hPI3Ka: NovaScreen (NVS) Enzymatic Assay for human Phosphoinositide 3-kinase alpha (PI3Ka) (AID 2283196). The procedure, abridged: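 Recombinant human PI3Kα with fluorescent substrate, 1 h, product separated by electrophoretic mobility shift; 25 uM duplicate screen, hits (e.g., 30% inhibition) retested singly up to 50 uM; loss of signal vs DMSO.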
Chain of human Phosphoinositide 3-kinase alpha (PI3Ka), PIK3CA (gene 5290) (P42336 whole entry, looked up): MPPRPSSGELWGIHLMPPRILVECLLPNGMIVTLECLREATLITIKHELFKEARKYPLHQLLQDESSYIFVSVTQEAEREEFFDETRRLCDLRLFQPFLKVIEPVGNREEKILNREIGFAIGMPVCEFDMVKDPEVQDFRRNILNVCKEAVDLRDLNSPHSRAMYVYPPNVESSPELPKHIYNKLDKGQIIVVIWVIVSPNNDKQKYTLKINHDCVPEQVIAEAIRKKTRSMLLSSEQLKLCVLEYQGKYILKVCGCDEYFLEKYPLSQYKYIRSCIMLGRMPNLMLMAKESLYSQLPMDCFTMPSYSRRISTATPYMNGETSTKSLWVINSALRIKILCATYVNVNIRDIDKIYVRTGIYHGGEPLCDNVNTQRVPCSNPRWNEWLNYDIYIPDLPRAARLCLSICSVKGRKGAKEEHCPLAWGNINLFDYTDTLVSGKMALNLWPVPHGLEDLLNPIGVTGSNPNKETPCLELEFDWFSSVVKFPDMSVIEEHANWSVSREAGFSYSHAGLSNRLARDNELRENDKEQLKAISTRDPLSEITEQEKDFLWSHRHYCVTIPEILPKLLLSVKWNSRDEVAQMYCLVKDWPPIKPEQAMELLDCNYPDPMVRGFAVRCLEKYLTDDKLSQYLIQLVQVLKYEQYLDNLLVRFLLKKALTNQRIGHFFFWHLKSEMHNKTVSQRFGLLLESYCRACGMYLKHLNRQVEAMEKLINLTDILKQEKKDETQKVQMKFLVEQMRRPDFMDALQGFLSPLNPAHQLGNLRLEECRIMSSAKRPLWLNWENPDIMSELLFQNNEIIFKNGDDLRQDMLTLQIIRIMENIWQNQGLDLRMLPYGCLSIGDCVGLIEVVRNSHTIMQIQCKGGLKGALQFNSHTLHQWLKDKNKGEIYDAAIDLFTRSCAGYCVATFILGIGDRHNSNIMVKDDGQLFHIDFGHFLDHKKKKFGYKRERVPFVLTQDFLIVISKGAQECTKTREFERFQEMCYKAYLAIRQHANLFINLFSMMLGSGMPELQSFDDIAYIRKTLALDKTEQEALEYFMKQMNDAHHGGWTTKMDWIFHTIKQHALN

Assay [3] addresses human Phosphatase and Tensin Homolog (PTEN), PTEN (gene 5728) (UniProt P60484). Put plainly: NVS_ENZ_hPTEN: NovaScreen (NVS) Enzymatic Assay for human Phosphatase and Tensin Homolog (PTEN) (AID 2283203). The gist of the method:
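Loss of fluorescent product signal after mobility-shift separation reports PTEN activity, recombinant human enzyme, 1 h after compound addition. Single 25 uM duplicate screen, then concentration-response on actives; DMSO baseline.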

Assay [4] addresses human Protein Tyrosine Phosphatase Non-receptor Type 2 (PTPN2), PTPN2 (gene 5771) (UniProt P17706). Put plainly: NVS_ENZ_hPTPN2: NovaScreen (NVS) Enzymatic Assay for human Protein Tyrosine Phosphatase Non-receptor Type 2 (PTPN2) (AID 2283207). The procedure, abridged: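 Activity measured as fluorescence after mobility-shift separation of substrate and product, 1 h after compound. Duplicate single-point 25 uM primary testing, concentration series for actives; inhibition scored as signal loss relative to DMSO baseline.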

Assay [5] deals with Tyrosine-protein phosphatase non-receptor type 14 (Homo sapiens) (UniProt Q15678). Put plainly: NVS_ENZ_hPTPN14: NovaScreen (NVS) Enzymatic Assay for human Protein Tyrosine Phosphatase Non-receptor Type 14 (PTPN14) (AID 2283206). The gist of the method:
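Fluorescent substrate turnover by recombinant human PTPN14 was measured 0.5 h after compound addition, with substrate and product separated by mobility shift. Single-point screening at 25 uM, then concentration-response up to 50 uM for chemicals meeting threshold (e.g., 30% inhibition).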

Assay [6] deals with human Matrix Metalloproteinase-3 (MMP3), MMP3 (gene 4314) (UniProt P08254). Put plainly: NVS_ENZ_hMMP3: NovaScreen (NVS) Enzymatic Assay for human Matrix Metalloproteinase-3 (MMP3) (AID 2283185). The procedure, abridged: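 Fluorescent substrate turnover by recombinant MMP3 read after 1 h, signal loss scored against DMSO. Compounds first run in duplicate at 25 uM single dose, then actives confirmed by concentration series.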
Chain of human Matrix Metalloproteinase-3 (MMP3), MMP3 (gene 4314) (P08254 whole entry, looked up): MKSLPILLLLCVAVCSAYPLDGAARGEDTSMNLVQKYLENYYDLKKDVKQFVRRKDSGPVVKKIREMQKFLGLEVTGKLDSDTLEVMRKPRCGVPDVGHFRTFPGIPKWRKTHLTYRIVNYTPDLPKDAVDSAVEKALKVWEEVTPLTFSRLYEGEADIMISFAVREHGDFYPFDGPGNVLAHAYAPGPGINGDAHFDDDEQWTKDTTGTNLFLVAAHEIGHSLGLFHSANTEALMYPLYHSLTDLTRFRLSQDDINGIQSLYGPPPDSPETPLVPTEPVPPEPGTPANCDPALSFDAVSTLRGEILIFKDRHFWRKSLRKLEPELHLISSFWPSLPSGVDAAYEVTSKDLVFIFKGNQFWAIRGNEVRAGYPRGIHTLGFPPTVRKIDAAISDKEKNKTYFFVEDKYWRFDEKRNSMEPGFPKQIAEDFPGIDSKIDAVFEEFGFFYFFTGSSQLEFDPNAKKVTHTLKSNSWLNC

In assay [7] the target is human Mitogen- and Stress-activated Protein Kinase-1 (Msk1), RPS6KA5 (gene 9252) (UniProt O75582). Description: NVS_ENZ_hMsk1: NovaScreen (NVS) Enzymatic Assay for human Mitogen- and Stress-activated Protein Kinase-1 (Msk1) (AID 2283187). The procedure, abridged: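 Chemicals first run in duplicate at 25 uM, with actives followed up in singleton concentration series to 50 uM maximum. Enzyme activity came from substrate/product mobility-shift separation with fluorescence detection after 1 h incubation of the recombinant protein.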

Assay [8] has as its target human p21 Activated Kinase 4 (PAK4), PAK4 (gene 10298) (UniProt O96013). Description: NVS_ENZ_hPAK4: NovaScreen (NVS) Enzymatic Assay for human p21 Activated Kinase 4 (PAK4) (AID 2283189). The procedure, abridged:
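Extracted PAK4 enzyme activity read by fluorescence with mobility-shift separation 1 h after chemical addition. Duplicate single-concentration screen at 25 uM, DMSO as negative control.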

Assay [9] has as its target human Matrix Metalloproteinase-9 (MMP9), MMP9 (gene 4318) (UniProt P14780). Description: NVS_ENZ_hMMP9: NovaScreen (NVS) Enzymatic Assay for human Matrix Metalloproteinase-9 (MMP9) (AID 2283190).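 Note: cell-free recombinant MMP9 protease activity read by fluorescent substrate signal; active means inhibition seen as loss of fluorescence signal versus DMSO.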 The procedure, abridged: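 Cell-free recombinant MMP9 enzyme activity measured by fluorescence intensity 1 h after dosing. Primary screen in duplicate at 25 uM, actives followed in concentration series; loss of signal relative to DMSO.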

In assay [10] the target is cAMP-dependent protein kinase catalytic subunit alpha (Homo sapiens) (UniProt P17612). Put plainly: NVS_ENZ_hPKA: NovaScreen (NVS) Enzymatic Assay for human Protein Kinase A (PKA) (AID 2283192). The procedure, abridged: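 Cell-free kinase activity read by fluorescence after mobility-shift separation of substrate and product, 1 h post-dosing. Single-concentration duplicate screen (25 uM) preceded singleton concentration series (top 50 uM); loss of signal versus DMSO.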

The target of assay [11] is human Phosphodiesterase 5 (PDE5), PDE5A (gene 8654) (UniProt O76074). Put plainly: NVS_ENZ_hPDE5: NovaScreen (NVS) Enzymatic Assay for human Phosphodiesterase 5 (PDE5) (AID 2283194). The gist of the method: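 Screening began in duplicate at 25 uM, with actives taken into concentration-response. Enzyme activity of recombinant PDE5 toward its substrate was measured at 1 h by fluorescence mobility-shift detection, relative to DMSO controls.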

Assay [12] has as its target human Phosphodiesterase 10 (PDE10), PDE10A (gene 10846) (UniProt Q9Y233). Description: NVS_ENZ_hPDE10: NovaScreen (NVS) Enzymatic Assay for human Phosphodiesterase 10 (PDE10) (AID 2283195). The gist of the method: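 Biochemical single-readout PDE10A assay, cell-free, extracted protein. Compounds first screened at 25 uM in duplicate, hits then titrated to 50 uM max. Activity measured after 1 h; loss-of-signal fitted against DMSO negative control.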

For assay [13], the target named is human Protein Phosphatase, Mg2+/Mn2+ Dependent 1A (PPM1A), PPM1A (gene 5494) (UniProt P35813). Put plainly: NVS_ENZ_hPPM1A: NovaScreen (NVS) Enzymatic Assay for human Protein Phosphatase, Mg2+/Mn2+ Dependent 1A (PPM1A) (AID 2283198). The procedure, abridged:
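Primary screen in duplicate at 25 uM, with actives then titrated to a maximum of 50 uM. Recombinant PPM1A dephosphorylation of fluorescent substrate measured at 1 h, with substrate and product separated by mobility shift; inhibition fitted against DMSO.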

Another assay has as its target PPP2CA (gene 5515) (UniProt P67775). Description: NVS_ENZ_hPPP2CA: NovaScreen (NVS) Enzymatic Assay for human Protein Phosphatase 2 Aatalytic subunit Alpha (PPP2CA) (AID 2283199). The procedure, abridged: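 Cell-free phosphatase activity: fluorescent substrate turnover by recombinant human enzyme, resolved by mobility shift at 1.33 h. Compounds passing the 25 uM duplicate primary screen were rerun in singleton series with a 50 uM top concentration.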

Assay [14] addresses Serine/threonine-protein phosphatase PP1-alpha catalytic subunit (Homo sapiens) (UniProt P62136). Put plainly: NVS_ENZ_hPPP1CA: NovaScreen (NVS) Enzymatic Assay for human Protein Phosphatase 1 Aatalytic subunit Alpha (PPP1CA) (AID 2283200). The procedure, abridged:
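Chemicals were first screened in duplicate at 25 uM, and those passing threshold (e.g. 30% inhibition) were run as concentration series to 50 uM. Cell-free recombinant protein, 1.33 h read, fluorescent substrate/product mobility-shift detection, normalised to DMSO.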

The target of assay [15] is human Protein Tyrosine Phosphatase Non-receptor Type 1 (PTPN1), PTPN1 (gene 5770) (UniProt P18031). Put plainly: NVS_ENZ_hPTPN1: NovaScreen (NVS) Enzymatic Assay for human Protein Tyrosine Phosphatase Non-receptor Type 1 (PTPN1) (AID 2283201). The gist of the method: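 Chemicals were first tested in duplicate at 25 uM, and those passing threshold went on to singleton concentration series topping at 50 uM. Recombinant enzyme, specific substrate, product separated by mobility shift, fluorescence read at 1.33 h; activity loss relative to DMSO.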

Assay [16] has as its target Tyrosine-protein phosphatase non-receptor type 11 (Homo sapiens) (UniProt Q06124). Put plainly: NVS_ENZ_hPTPN11: NovaScreen (NVS) Enzymatic Assay for human Protein Tyrosine Phosphatase Non-receptor Type 11 (PTPN11) (AID 2283202). The gist of the method:
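Compounds first tested in duplicate at 25 uM; those reaching ~30% inhibition rerun in singleton concentration-response, top 50 uM. Phosphatase activity measured after 0.5 h by fluorescence with mobility-shift separation, relative to DMSO.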

In assay [17] the target is Tyrosine-protein phosphatase non-receptor type 12 (Homo sapiens) (UniProt Q05209). Put plainly: NVS_ENZ_hPTPN12: NovaScreen (NVS) Enzymatic Assay for human Protein Tyrosine Phosphatase Non-receptor Type 12 (PTPN12) (AID 2283204). The gist of the method:
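Single-concentration duplicates (25 uM) preceded singleton concentration-response up to 50 uM for chemicals passing threshold. Cell-free recombinant PTPN12 activity was read 1.33 h after dosing via fluorescence after mobility-shift separation; loss of signal versus DMSO.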

Assay [18] has as its target Tyrosine-protein phosphatase non-receptor type 13 (Homo sapiens) (UniProt Q12923). Put plainly: NVS_ENZ_hPTPN13: NovaScreen (NVS) Enzymatic Assay for human Protein Tyrosine Phosphatase Non-receptor Type 13 (PTPN13) (AID 2283205). The procedure, abridged: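 Screened first at a single 25 uM in duplicate; compounds passing the threshold (e.g. 30% inhibition) were rerun in concentration series, top 50 uM. Recombinant enzyme, fluorescent substrate, mobility-shift separation, 0.5 h read. Data fitted as inhibition relative to DMSO.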

Chain of human Phosphatase and Tensin Homolog (PTEN), PTEN (gene 5728) (P60484 whole entry, looked up): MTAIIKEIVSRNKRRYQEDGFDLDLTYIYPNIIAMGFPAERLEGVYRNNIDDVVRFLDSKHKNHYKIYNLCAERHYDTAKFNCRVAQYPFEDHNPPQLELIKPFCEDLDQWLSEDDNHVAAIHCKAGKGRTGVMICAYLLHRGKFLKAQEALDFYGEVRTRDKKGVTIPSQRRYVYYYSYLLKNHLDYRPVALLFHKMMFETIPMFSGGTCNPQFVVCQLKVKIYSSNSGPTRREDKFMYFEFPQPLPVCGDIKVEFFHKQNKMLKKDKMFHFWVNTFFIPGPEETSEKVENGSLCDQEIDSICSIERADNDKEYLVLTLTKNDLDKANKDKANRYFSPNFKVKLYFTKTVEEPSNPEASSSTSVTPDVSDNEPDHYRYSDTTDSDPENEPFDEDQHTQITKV
Chain of human Protein Tyrosine Phosphatase Non-receptor Type 2 (PTPN2), PTPN2 (gene 5771) (P17706 whole entry, looked up): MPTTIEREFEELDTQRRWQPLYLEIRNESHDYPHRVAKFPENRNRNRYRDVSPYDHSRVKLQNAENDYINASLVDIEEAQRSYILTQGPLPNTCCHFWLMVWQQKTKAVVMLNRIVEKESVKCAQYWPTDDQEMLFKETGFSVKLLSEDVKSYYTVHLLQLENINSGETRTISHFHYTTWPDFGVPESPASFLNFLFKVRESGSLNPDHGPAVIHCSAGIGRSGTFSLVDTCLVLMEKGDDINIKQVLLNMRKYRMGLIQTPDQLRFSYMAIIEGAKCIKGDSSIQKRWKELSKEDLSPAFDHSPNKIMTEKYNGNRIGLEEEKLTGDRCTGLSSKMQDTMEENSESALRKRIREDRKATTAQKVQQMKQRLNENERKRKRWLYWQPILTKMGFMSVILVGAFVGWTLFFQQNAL
Chain of Tyrosine-protein phosphatase non-receptor type 13 (Homo sapiens) (Q12923 whole entry, looked up): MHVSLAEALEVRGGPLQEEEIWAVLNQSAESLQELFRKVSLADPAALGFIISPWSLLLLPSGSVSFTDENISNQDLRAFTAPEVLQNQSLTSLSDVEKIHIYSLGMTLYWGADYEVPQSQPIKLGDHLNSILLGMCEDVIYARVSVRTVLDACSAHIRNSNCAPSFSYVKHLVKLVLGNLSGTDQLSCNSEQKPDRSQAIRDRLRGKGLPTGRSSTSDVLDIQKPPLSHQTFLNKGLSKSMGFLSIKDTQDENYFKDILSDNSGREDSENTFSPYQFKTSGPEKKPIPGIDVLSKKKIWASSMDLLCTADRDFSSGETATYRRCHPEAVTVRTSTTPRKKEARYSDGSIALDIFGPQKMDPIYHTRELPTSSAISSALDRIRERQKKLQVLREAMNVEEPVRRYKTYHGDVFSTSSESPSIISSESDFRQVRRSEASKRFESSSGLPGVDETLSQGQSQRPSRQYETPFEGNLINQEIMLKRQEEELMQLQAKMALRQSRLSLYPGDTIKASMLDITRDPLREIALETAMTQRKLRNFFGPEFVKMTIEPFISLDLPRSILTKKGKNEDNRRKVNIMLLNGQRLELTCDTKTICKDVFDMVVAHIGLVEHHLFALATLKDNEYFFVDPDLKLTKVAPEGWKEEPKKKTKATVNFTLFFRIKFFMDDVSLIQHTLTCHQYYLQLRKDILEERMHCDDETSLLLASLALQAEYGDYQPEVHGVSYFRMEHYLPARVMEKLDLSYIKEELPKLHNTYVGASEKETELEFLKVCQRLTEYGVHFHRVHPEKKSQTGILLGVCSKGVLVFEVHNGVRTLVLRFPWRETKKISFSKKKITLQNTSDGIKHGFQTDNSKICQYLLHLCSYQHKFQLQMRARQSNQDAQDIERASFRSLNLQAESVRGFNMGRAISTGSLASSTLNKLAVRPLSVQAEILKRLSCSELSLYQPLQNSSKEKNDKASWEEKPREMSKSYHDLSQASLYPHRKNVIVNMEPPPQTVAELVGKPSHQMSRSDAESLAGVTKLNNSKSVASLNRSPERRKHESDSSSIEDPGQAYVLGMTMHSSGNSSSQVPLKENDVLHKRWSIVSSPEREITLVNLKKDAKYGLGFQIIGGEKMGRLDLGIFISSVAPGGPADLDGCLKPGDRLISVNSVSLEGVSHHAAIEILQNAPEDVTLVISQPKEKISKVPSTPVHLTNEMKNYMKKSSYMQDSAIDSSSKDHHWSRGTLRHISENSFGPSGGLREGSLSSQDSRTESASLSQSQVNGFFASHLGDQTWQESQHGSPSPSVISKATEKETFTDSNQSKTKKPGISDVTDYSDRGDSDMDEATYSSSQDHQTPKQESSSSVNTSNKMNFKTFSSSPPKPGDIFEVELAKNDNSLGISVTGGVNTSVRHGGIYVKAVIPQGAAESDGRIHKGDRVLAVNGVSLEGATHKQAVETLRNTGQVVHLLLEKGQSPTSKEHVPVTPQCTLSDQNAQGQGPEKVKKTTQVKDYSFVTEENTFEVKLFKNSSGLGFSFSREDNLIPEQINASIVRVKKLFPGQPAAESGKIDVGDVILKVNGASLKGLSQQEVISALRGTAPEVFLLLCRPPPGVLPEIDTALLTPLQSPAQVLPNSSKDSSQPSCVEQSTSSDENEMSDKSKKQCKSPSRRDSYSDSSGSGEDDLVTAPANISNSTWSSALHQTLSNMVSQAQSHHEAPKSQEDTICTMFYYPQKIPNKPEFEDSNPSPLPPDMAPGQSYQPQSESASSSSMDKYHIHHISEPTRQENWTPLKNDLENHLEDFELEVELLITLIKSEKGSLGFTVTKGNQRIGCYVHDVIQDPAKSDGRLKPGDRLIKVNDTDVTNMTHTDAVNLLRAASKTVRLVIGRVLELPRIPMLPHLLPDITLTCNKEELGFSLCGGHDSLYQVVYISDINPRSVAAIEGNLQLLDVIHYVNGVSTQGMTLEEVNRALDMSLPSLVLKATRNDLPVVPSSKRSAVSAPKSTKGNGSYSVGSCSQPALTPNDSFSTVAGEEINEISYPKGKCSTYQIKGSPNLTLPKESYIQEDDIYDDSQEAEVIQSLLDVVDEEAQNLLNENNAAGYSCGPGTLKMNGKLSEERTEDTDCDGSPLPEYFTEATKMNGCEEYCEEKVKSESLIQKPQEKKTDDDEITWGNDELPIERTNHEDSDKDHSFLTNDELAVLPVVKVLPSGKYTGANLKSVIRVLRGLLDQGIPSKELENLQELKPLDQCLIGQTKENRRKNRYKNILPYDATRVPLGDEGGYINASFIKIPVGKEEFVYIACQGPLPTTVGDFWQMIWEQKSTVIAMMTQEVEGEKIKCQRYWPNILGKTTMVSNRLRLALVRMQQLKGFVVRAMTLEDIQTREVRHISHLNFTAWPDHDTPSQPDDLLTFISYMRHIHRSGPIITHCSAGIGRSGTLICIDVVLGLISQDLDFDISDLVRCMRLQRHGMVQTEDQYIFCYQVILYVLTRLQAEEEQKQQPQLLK

Consider `CCOc1nc(NC)nc(NC(=O)NS(=O)(=O)c2ccccc2C(=O)OC)n1`, for which, in [1], the AC50 is 14.8 µM (active).
With `CCS(=O)(=O)c1cccnc1S(=O)(=O)NC(=O)Nc1nc(OC)cc(OC)n1`, the molecule was called inactive in assay [2] and in assay [3].
As for `O=C1c2ccccc2C(=O)N1SC(Cl)(Cl)Cl`, the outcome in assay [4] was inactive.
Regarding `C[C@H]1[C@H](c2ccc(Cl)cc2)SC(=O)N1C(=O)NC1CCCCC1`, the call in [5] was inactive.
On to `O=S(=O)(O)C(F)(F)C(F)(F)C(F)(F)C(F)(F)C(F)(F)C(F)(F)C(F)(F)C(F)(F)F`, for which the AC50 was 22.6 µM (active) [middle of 4 runs] in [6]; 24.1 µM (active) in assay [7]; 25 µM (active) in [8]; 5.35 µM (active) in [1]; 36.3 µM (active) and 47.7 µM (active) in assay [10]; 25 µM (active) and 21.9 µM (active) in assay [11]. For the same molecule, the concentration at half-maximal activity (AC50) in assay [2] is 6.79 µM (active) and 4.5 µM (active) and 8.3 µM (active); in the assay with PPP2CA (gene 5515), 7.02 µM (active) and 5.37 µM (active); in [14], 11.5 µM (active) and 18.4 µM (active); in [15] it was 26.9 µM (active); in [16], 19.6 µM (active) and 15.5 µM (active); in assay [3], 7.35 µM (active) and 26.9 µM (active). The AC50 in assay [17] is 20.7 µM (active) and 30 µM (active) and 30.1 µM (active); in assay [18], 10.5 µM (active) and 36.6 µM (active); in assay [4] it was 38.9 µM (active). The molecule was classed as inactive in assay [9], in [12], in assay [13] and in assay [15].
Turning to `Oc1cc(Cl)ccc1Oc1ccc(Cl)cc1Cl`, the outcome (in assay [8]; in assay [9]; in assay [11]; with PPP2CA (gene 5515); in [16]; in [17]) was inactive.
Consider `Oc1ccc(Cl)cc1Cc1ccccc1`, for which the result in assay [9], in assay [1], in assay [11] and in [2] was inactive.
For `COc1nn(CSP(=S)(OC)OC)c(=O)s1`, the AC50 in assay [1] is 9.55 µM (active).
On to `Cc1[nH]c(=O)n(C(C)(C)C)c(=O)c1Cl`, for which the AC50 in [11] was 9.17 µM (active). Further, the molecule was classed as inactive in assay [15].
As to `COP(=S)(OC)Oc1ccc([N+](=O)[O-])cc1`, the molecule was called inactive in assay [1].
For `COC(=O)c1ccccc1S(=O)(=O)NC(=O)N(C)c1nc(C)nc(OC)n1`, the molecule was called inactive in assay [7], in assay [10], in assay [14], in assay [18] and in assay [4]. In addition, the AC50 in assay [1] is 25 µM (active).
Consider `C#CCN1C(=O)COc2cc(F)c(N3C(=O)C4=C(CCCC4)C3=O)cc21`, for which, in [4], the molecule was called inactive.
